An excerpt weighted towards active compounds, which were near 1.6% of everything screened.
KCNQ2 pot: potentiators of rat KCNQ2 potassium channel; CHO-K1 KCNQ2, FluxOR thallium flux fluorescence; active compounds read high; B-score at 10 µM; hit rate 0.54% among 310,000; AID 2239;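 active = fluorescence ratio B-score at least 3 SD of library B-scores, with initial fluorescence B-score within 3 of them, cut at about 5.3 in these data; same plate scores as AID 2156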;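 also: B-score of peak minus minimum over baseline fluorescence ratio after K+ and Tl+ stimulus; positive B-score means potentiation of KCNQ2 with more thallium influx and brighter signal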
Target sequence (O88943 whole entry, looked up): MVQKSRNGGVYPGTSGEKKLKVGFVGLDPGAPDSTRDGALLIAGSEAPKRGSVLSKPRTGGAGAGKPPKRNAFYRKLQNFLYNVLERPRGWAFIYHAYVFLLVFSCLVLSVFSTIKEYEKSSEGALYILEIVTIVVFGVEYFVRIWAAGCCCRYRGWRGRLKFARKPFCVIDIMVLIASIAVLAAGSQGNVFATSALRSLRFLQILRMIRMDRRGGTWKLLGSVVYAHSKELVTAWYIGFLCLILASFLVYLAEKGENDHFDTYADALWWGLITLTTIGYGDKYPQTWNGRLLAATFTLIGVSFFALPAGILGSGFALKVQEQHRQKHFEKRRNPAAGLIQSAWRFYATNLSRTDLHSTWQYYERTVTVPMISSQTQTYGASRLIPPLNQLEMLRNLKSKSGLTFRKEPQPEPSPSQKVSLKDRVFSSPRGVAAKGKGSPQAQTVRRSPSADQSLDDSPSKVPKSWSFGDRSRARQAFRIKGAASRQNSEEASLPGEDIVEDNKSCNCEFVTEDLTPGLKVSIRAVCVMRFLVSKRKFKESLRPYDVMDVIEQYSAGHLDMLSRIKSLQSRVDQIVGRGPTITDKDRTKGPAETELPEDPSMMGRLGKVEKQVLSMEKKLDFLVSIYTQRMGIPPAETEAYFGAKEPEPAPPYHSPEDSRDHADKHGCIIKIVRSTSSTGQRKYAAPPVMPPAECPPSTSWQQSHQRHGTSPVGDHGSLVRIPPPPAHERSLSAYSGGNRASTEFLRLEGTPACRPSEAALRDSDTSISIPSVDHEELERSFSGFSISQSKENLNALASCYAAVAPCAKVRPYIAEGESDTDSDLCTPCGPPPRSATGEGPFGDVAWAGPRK
KCNQ2 inh: inhibitors of rat KCNQ2 potassium channel | B-score at 10 µM | AID 2156 | CHO-K1 KCNQ2, FluxOR thallium flux, 20 min; active compounds read low | O88943 | hit rate 1.1% among 310,000;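 active = fluorescence ratio B-score at most minus 3 library SDs, with starting brightness B-score within 2 library SDs, cut at about -5.5 in these data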
KCNQ2 inh conf: rat KCNQ2 channel inhibition, confirmatory screen; shares compounds with KCNQ2 inh; KCNQ2-expressing cells, thallium flux; active compounds read low; activity change, negative = inhibition, % at 10 µM; hit rate 57% among 1,000;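 also: 0% = vehicle wells and values are ratio percent relative to vehicle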
KCNQ1 spec: human KCNQ1 activity in KCNQ2 inhibitor specificity screen. shares compounds with KCNQ2 inh. KCNQ1-expressing cells, FluxOR thallium flux fluorescence; active compounds read low. activity change, negative = inhibition, % at 10 µM. hit rate 15% among 1,000;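 active = activity change at least 3 SD of negative controls below their mean in both duplicate wells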;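 also: CHO cells stably transfected with KCNQ1 and depolarized by potassium stimulus; peak minus minimum fluorescence over baseline after thallium addition; 0% = vehicle negative control and -100% = blank without thallium stimulus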
CHO Tl ctr: counter-screen for KCNQ2 inhibitors: effect in parental CHO cells; shares compounds with KCNQ2 inh; thallium flux counter-screen; active compounds read low; activity change, % at 10 µM; hit rate 14% among 1,000; AID 493029;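 also: 0% = vehicle negative controls with stimulus buffer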
KCNQ2 inh confirm: blocks rat KCNQ2 current in automated patch clamp; shares compounds with KCNQ2 inh; KCNQ2-expressing cells; calls only at 10 µM; hit rate 49% among 550; AID 588531
* marks the source's active call; other numbers are inactive results. Unless noted, no rule for the calls is given here.

Results for COc1ccc(NC(=O)C(=O)N/N=C(\C)CC(=O)Nc2cc(C)ccn2)c(OC)c1 ?
KCNQ2 pot: 1.03; KCNQ2 inh: inactive

What do the screens show for `COc1ccc2[nH]c3c(=O)n(CCCCC(=O)NCCC(C)C)c(=S)[nH]c3c2c1`?
KCNQ2 inh: inactive

Results for Cc1ccc(S(=O)(=O)c2c(C)nn(C(C)(C)C)c2OC(=O)C(C)C)cc1 ?
KCNQ2 inh: inactive

Results for CCN(CC)C(=O)C1CCCN(C(=O)c2oc3ccc(C)cc3c2C)C1 (stereo not given) ?
KCNQ2 pot: -6.97; KCNQ2 inh: -6.97*; KCNQ2 inh conf: inactive; KCNQ1 spec: inactive; CHO Tl ctr: inactive

What do the screens show for `CC1CCN(C(=O)CSc2nc3ccccc3c(=O)n2Cc2ccc3c(c2)OCO3)CC1`?
KCNQ2 pot: -7.33; KCNQ2 inh: -7.33*; KCNQ2 inh conf: inactive; KCNQ1 spec: inactive; CHO Tl ctr: inactive

How did CCOc1ccc(N2C(=O)CC(C(C)c3ccccc3)C2=O)cc1 (stereo not given) do in these assays?
KCNQ2 pot: 0.49; KCNQ2 inh: inactive

How did O=C(O)c1cnn(-c2nc(-c3cccc(F)c3)cs2)c1C(F)(F)F do in these assays?
KCNQ2 pot: 0.46; KCNQ2 inh: inactive

How did O=C(OCC(=O)N1CCCC1)c1cc(Cl)ccc1Cl do in these assays?
KCNQ2 pot: 0.94; KCNQ2 inh: inactive

Results for O=c1c([N+](=O)[O-])cccn1Cc1cccc(Br)c1 ?
KCNQ2 inh: inactive

What do the screens show for `COc1ccc(OCCNC2CCCC2)cc1`?
KCNQ2 pot: 1.11; KCNQ2 inh: inactive

Results for CN(CC1COc2ccccc2O1)C(=S)Nc1ccccc1 (stereo not given) ?
KCNQ2 inh: inactive

What do the screens show for `COc1cc(C(=O)Nc2c(C)cc(C)cc2C)c(Br)c(OC)c1OC`?
KCNQ2 pot: -8.77; KCNQ2 inh: -8.77*; KCNQ2 inh conf: inactive; KCNQ1 spec: inactive; CHO Tl ctr: inactive

How did CC1=NN(C(=O)c2ccc(Cn3nc(C)c([N+](=O)[O-])c3C)cc2)C(O)(C(F)(F)F)C1 (stereo not given) do in these assays?
KCNQ2 pot: 2.36; KCNQ2 inh: inactive

How did CCc1c(C)sc2nc3c(C(=O)N4CCOCC4)cc(C(=O)c4cc(F)ccc4O)cn3c(=O)c12 do in these assays?
KCNQ2 pot: -8.48; KCNQ2 inh: -8.48*; KCNQ2 inh conf: -24.5%*; KCNQ1 spec: inactive; CHO Tl ctr: inactive; KCNQ2 inh confirm: active

What do the screens show for `Cc1ccccc1NC(=O)c1c2c(nc3ccccc13)CCC2`?
KCNQ2 pot: -6.91; KCNQ2 inh: -6.91*; KCNQ2 inh conf: inactive; KCNQ1 spec: inactive; CHO Tl ctr: inactive

How did C=CCn1c(SCC(=O)c2cc(C)n(C(C)COC)c2C)nc2sc(C)c(C)c2c1=O (stereo not given) do in these assays?
KCNQ2 pot: -10.8; KCNQ2 inh: -10.8*; KCNQ2 inh conf: inactive; KCNQ1 spec: inactive; CHO Tl ctr: inactive

How did O=C(COC(=O)C1CCN(c2ccc(C(F)(F)F)cn2)CC1)Nc1ccc(Cl)cc1 do in these assays?
KCNQ2 pot: 2.05; KCNQ2 inh: inactive

What do the screens show for `CCOC(=O)C(NC(=O)c1ccc(Cl)cc1Cl)(Nc1ccc(C)cc1)C(F)(F)F` (stereo not given)?
KCNQ2 pot: -8.52; KCNQ2 inh: -8.52*; KCNQ2 inh conf: inactive; KCNQ1 spec: inactive; CHO Tl ctr: inactive

Results for C=CCNC(=S)/N=c1/ccccn1CCC ?
KCNQ2 pot: 0.18; KCNQ2 inh: inactive

Results for O=C(CSc1nc2ccccc2c(=O)n1NC(=O)c1ccccc1)c1ccc(Cl)cc1 ?
KCNQ2 pot: -10.2; KCNQ2 inh: -10.2*; KCNQ2 inh conf: -30.0%*; KCNQ1 spec: inactive; CHO Tl ctr: inactive; KCNQ2 inh confirm: active

Results for O=C(COc1ccc(Br)cc1CNCCc1ccccc1)NCc1ccccc1 ?
KCNQ2 pot: -7.59; KCNQ2 inh: -7.59*; KCNQ2 inh conf: -32.0%*; KCNQ1 spec: inactive; CHO Tl ctr: inactive; KCNQ2 inh confirm: active

How did CC(C)CN1C(=O)/C(=C/c2ccco2)NC1=S do in these assays?
KCNQ2 pot: 1.55; KCNQ2 inh: inactive

Results for COc1cc(C2/C(=C(\O)c3ccc4c(c3)OCCO4)C(=O)C(=O)N2c2nnc(C)s2)cc(OC)c1OC (stereo not given) ?
KCNQ2 pot: 0.5; KCNQ2 inh: inactive

What do the screens show for `CC(C)CNC(=O)c1c2c(nc3ccccc13)-c1ccccc1CC2`?
KCNQ2 inh: inactive

How did O=C(Cn1ccc(C(F)(F)F)n1)N=Nc1c(O)[nH]c2ccc(Br)cc12 do in these assays?
KCNQ2 pot: -9.29; KCNQ2 inh: -9.29*; KCNQ2 inh conf: -27.0%*; KCNQ1 spec: inactive; CHO Tl ctr: inactive; KCNQ2 inh confirm: active

Results for Cc1cc(C)c2c(NC(=O)CCl)nn(C)c2n1 ?
KCNQ2 pot: 0.1; KCNQ2 inh: inactive

How did COc1ccc(-c2nc3ccccn3c2NCc2ccc3c(c2)OCO3)cc1 do in these assays?
KCNQ2 pot: -8.4; KCNQ2 inh: -8.4*; KCNQ2 inh conf: inactive; KCNQ1 spec: inactive; CHO Tl ctr: inactive

How did CC(C)(C)OC(=O)NCCCCCc1nnc(SCc2ccc(F)cc2)o1 do in these assays?
KCNQ2 inh: inactive

Results for O=C(OCC1OC(n2ncc(=O)[nH]c2=O)C(OC(=O)c2ccccc2)C1OC(=O)c1ccccc1)c1ccccc1 (stereo not given) ?
KCNQ2 pot: -11.1; KCNQ2 inh: -11.1*; KCNQ2 inh conf: -22.5%*; KCNQ1 spec: inactive; CHO Tl ctr: inactive; KCNQ2 inh confirm: inactive

How did Cc1cc(C)c(-c2noc(C(=O)OC(C)(C)C)c2C(=O)OC(C)(C)C)c(C)c1 do in these assays?
KCNQ2 pot: -10.2; KCNQ2 inh: -10.2*; KCNQ2 inh conf: inactive; KCNQ1 spec: inactive; CHO Tl ctr: inactive

How did Cc1cc(C)nc(NC(=O)c2cc(-c3ccc4c(c3)OCO4)nc3ccccc23)c1 do in these assays?
KCNQ2 pot: -7.73; KCNQ2 inh: -7.73*; KCNQ2 inh conf: -31.5%*; KCNQ1 spec: inactive; CHO Tl ctr: inactive; KCNQ2 inh confirm: active

How did CNC(=O)CSc1nnc(-c2ccncc2)n1Cc1ccccc1 do in these assays?
KCNQ2 inh: inactive

How did Cc1ccccc1C(=O)NC1CCN(CC(=O)Nc2ccccc2Cl)CC1 do in these assays?
KCNQ2 pot: 1.53; KCNQ2 inh: inactive

What do the screens show for `COC(=O)C1CCN(C(=O)COC(=O)CSc2ccc(C(N)=O)cc2[N+](=O)[O-])CC1`?
KCNQ2 inh: inactive

What do the screens show for `Cc1cc(NC(=O)Nc2ccccc2[N+](=O)[O-])n(C)n1`?
KCNQ2 pot: 1.28; KCNQ2 inh: inactive

What do the screens show for `OCC1(CCOc2ccccc2)CCN(Cc2ccncc2)CC1`?
KCNQ2 inh: inactive

Results for CC1(C)CC(C(CCN(Cc2ccccc2)C(=O)c2ccco2)c2ccc(F)cc2)CCO1 (stereo not given) ?
KCNQ2 inh: inactive

What do the screens show for `CCN(CC(=O)Nc1cccc(C#N)c1)CC(=O)Nc1cccc(OC)c1`?
KCNQ2 inh: inactive
